# Bioassay records (PubChem BioAssay)
# This is a sample that favours compounds with a hit; in the whole collection about 0.45% have one here.
# Pin1 inh: blocks the human prolyl isomerase Pin1; Pin1 FP peptide displacement, HiFluor488, 10 min; AID 504891; actives 0.009% (n = 390,000); Potency, µM (titrated, usually from 115 µM), without a hit: at the highest dose activity, negative = inhibition, hits mostly inhibitors; active = well fitted inhibition curve with a large enough effect in the polarisation, with a control signal flat, not every such curve was filed as active; inconclusive = small, poorly fitted or top-dose-only effect, or effect the other way, or a change in a side signal; inactive = no such curve, though single readings can be large or run the other way; the % refers to the polarisation
# Target sequence (Q13526 whole entry, looked up): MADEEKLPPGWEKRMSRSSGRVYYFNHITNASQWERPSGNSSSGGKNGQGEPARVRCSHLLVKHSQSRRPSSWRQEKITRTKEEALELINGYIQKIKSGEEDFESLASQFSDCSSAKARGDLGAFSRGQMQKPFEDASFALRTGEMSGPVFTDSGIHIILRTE
# B2AR arrestin: recruits beta-arrestin to the human beta2-adrenergic receptor; Potency, µM (doses to about 46.1 µM), for the others: at the highest dose activation, actives largely listed as activators; P07550; beta-arrestin recruitment to beta2AR, cell-based reporter; AID 492947; actives 0.02% (n = 330,000);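 also: 0% = DMSO controls and full agonism = EC100 isoproterenol or metaproterenol; nearly all actives have a fitted effect of over 65% in size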
# Target sequence (P07550 whole entry, looked up): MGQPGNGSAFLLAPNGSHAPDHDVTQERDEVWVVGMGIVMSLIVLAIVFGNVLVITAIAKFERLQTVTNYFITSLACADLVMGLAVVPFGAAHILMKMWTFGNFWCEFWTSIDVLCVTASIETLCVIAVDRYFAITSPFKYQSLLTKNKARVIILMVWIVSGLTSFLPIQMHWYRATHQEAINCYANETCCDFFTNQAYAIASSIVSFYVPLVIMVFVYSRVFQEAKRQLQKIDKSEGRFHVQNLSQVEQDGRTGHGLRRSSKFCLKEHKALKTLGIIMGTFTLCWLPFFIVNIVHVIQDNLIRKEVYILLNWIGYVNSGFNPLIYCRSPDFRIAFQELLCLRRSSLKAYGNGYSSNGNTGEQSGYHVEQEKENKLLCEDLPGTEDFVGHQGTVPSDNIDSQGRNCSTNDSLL
# BCR signal inh: chronic active BCR signaling inhibition; actives 0.05% (n = 340,000); AID 493014; ABC-DLBCL IkBa-CBG/CBR reporter, luminescence ratio, 4 h; Potency, µM (titrated, usually from 46.1 µM), inactives show at the top dose activity change, negative = inhibition, actives largely listed as inhibitors; active = well fitted inhibition curve with a large enough effect in the signal ratio, with a control signal flat, not every such curve was filed as active; inconclusive = small, poorly fitted or top-dose-only effect, or effect the other way, or a change in a side signal; the % refers to the signal ratio;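 also: plate controls were basal doxycycline-induced cells for no effect and cells given 10 µM MG132 for full effect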
#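 TMD8 ABC-DLBCL cells carrying doxycycline-inducible green luciferase fused to IkappaBalpha plus unfused red luciferase were exposed to compounds (up to 46 uM) for 4 hrs at 37C. Activity came from the overlap-corrected green/red luminescence ratio.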
# Tb PGK inh: T. brucei PGK inhibition; Potency, µM (series often up to 57.5 µM), without a hit: top-dose activity change, negative = inhibition, usual class: inhibitors; AID 602233; actives 0.043% (n = 380,000); PGK/GAPDH coupled, Kinase-Glo luminescence, 60 min; also: nearly all actives have a fitted effect of over 60% in size
#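 Luminescent ATP detection (Kinase-Glo Plus) follows a 60-minute room-temperature incubation, with wells lacking PGK as controls. Buffer: 100 mM TEA (pH 7.6), 5 mM MgCl2, 0.01% Tween-20. Coupling enzyme GAPDH (100 nM final) supplies unstable 1,3-BPG in-well.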
# FEN1 inhibitor: human FEN1 inhibition; P39748; Recombinant FEN1 flap cleavage, fluorescence, 15 min; Potency, µM (highest dose often 114 µM), for the others: top-dose activity change, negative = inhibition, hits mostly inhibitors; actives 0.35% (n = 390,000); also: nearly all actives have a fitted effect of over 65% in size
#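 Recombinant FEN1 (10 nM) was preincubated with pin-transferred compounds for 15 min at room temperature, then flap DNA substrate (50 nM final) was added. Plates were read at 0 and 15 min, and normalized concentration–response data were fitted to a four-parameter Hill equation.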
# Anesthetic bind: binds horse apoferritin like a general anesthetic | P02791 | apoferritin/1-aminoanthracene competitive binding, fluorescence | Potency, µM (top dose mostly 77.5 µM), without a hit: top-dose activity change, negative = displacement, usual class: inhibitors | actives 0.074% (n = 350,000); also: nearly all actives have a fitted effect of over 20% in size
#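 Probe: 1-aminoanthracene (50% saturated, PBS). Protein: horse-spleen apoferritin, 10 uM. Incubation: 10 min, room temperature. Detection: 380 nm excitation, 535 nm emission. Analysis: normalized response, four-parameter Hill.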
# Numbers without * were called inactive; i = inactive; ? = inconclusive; / = no result given. Unless noted, calls follow the shape of the dose curve; as a rule, active = well fitted curve in the direction sought with a large enough effect; inconclusive = small, poorly fitted or top-dose-only effect, or another doubt; inactive = no such curve, though single readings can be large; an effect the other way counts as inactive or inconclusive. Unless noted, % is scaled to controls: 0 for no effect and ±100 for the full control effect; potency is read from the fitted curve at half-maximal effect.
SMILES,Pin1 inh,B2AR arrestin,BCR signal inh,Tb PGK inh,FEN1 inhibitor,Anesthetic bind
NNC(=O)CNC(=O)C12CC3CC(CC(C3)C1)C2,0.9%,-0.7%,?,i,-0.6%,7.94µM*
Cc1ccncc1C(=O)O,/,/,/,/,/,2.4%
COc1cc(/C=C/c2ccc(O)cc2)cc(OC)c1,-1.3%,-0.2%,12.6µM*,i,-14.7%,-14.8%
Cc1ccc(NS(=O)(=O)c2cc3c(cc2C)NC(=O)CO3)cc1C,-1.0%,/,/,/,/,/
CS(=O)(=O)N1CCN(c2nc(-c3ccc(Br)cc3)cs2)CC1,-3.1%,/,/,/,/,/
CCCCCCC[n+]1ccc(/C=C/c2c(C)[nH]c3ccccc23)c2ccccc21,/,/,/,/,44.7µM*,/
CCCCCCCCCCCCCCCC[n+]1ccc(/C=C/c2c[nH]c3ccccc23)c2ccccc21,/,/,/,/,50.1µM*,/
Cc1ccc(S(=O)(=O)CNC(=S)c2ccc3ccccc3c2)cc1,-10.2%,?,?,-3.2%,-20.2%,25.1µM*
O=C(CCN1CCN(CCO)CC1)Nc1ccc(C2CCCC2)cc1,-1.1%,0.1%,10.9%,-1.4%,-17.1%,?
O=C(c1cccc2ccccc12)N1CCCCC1,-6.7%,0.1%,2.1%,-8.4%,6.2%,?
COC(=O)c1sc(-c2ccccc2)cc1NC(=O)Nc1ccc(F)cc1,0.6%,/,/,-5.3%,89.1µM*,-5.4%
C=C(C)CSc1nncn1/N=C/c1ccc(OC)cc1,-3.7%,-0.3%,-18.9%,-0.9%,4.9%,12.6µM*
Cc1ccc(S(=O)(=O)CNC(=S)c2cccc(C)c2)cc1,-0.1%,2.4%,18.4µM*,19.1%,4.2%,28.2µM*
COc1cc(F)c(S(=O)(=O)N2CCN(S(=O)(=O)c3ccc(NC(C)=O)cc3)CC2)c(F)c1,4.4%,/,/,/,/,/
CN(C(=O)c1cc2c(cc1Br)OCO2)c1cccc2ccccc12,/,/,/,2.5%,/,/
NC(=O)C1CCN(c2ncc(-c3cccc(N4CCOCC4)c3)s2)CC1,-3.2%,/,/,/,/,/
CN(C)CCCN(C(=O)c1ccc(S(=O)(=O)N2CCCCCC2)cc1)c1nc2cc3c(cc2s1)OCO3,/,/,/,8.1%,/,/
Nc1ccc2nc(-c3ccccc3)[nH]c2c1,1.8%,-0.4%,?,-7.5%,-21.5%,94.8%
CC[N+](C)(C)c1ccc(/C=C/c2ccnc3ccccc23)cc1,/,/,/,/,39.8µM*,/
COc1ccc(C2Nc3ccccc3C(=O)N2Cc2cccc(Cl)c2)cc1COc1ccc(NC(C)=O)cc1 (stereo not given),0.8%,/,/,/,/,/
CN1CCN(Cc2cc(COCc3ccccc3)c3cccnc3c2O)CC1,-11.0%,2.51µM*,?,-0.4%,-18.0%,-10.3%
Cc1csc(=N)n1-c1ccc(Cl)cc1,8.9%,0.0%,?,-8.6%,-13.8%,11.2µM*
O=C1CCCC2=C1C1(CCSCC1)N=C(Nc1nc3ccccc3o1)N2,1.2%,/,/,/,/,/
CN(C)c1cccc(N2CCN(c3nn4c(=O)c5ccccc5nc4s3)CC2)c1,2.9%,/,/,/,/,/
CCCCCCCCCC[n+]1ccc(/C=C/c2c[nH]c3ccccc23)cc1,/,/,/,/,89.1µM*,/
SMILES,Pin1 inh,B2AR arrestin,BCR signal inh,Tb PGK inh,FEN1 inhibitor,Anesthetic bind
COc1ccc(C2Cc3ccccc3C(=O)N2Cc2ccccc2)cc1COc1ccc(NC(C)=O)cc1 (stereo not given),45.8%,/,/,/,/,/
COc1cc2c(ccc3cc(OC)c(OC)c(O)c32)cc1O,?,-0.1%,?,11.2µM*,22.4µM*,-4.1%
C#CCOCCOCCOCCNc1nc(N2CCN(C(=O)CCCCCCCCCCNC(=O)[C@@H](CCSC)n3cc(CCO)nn3)CC2)nc(N2CCN(C(=O)CCCCCCCCCCNC(=O)[C@H](CCCN=C(N)N)n3cc(C[C@@H](C)CC)nn3)CC2)n1,243.6%,0.2%,?,-1.9%,20µM*,/
Cc1cc(SCC(=O)N/N=C/c2ccc(O)c(O)c2O)c(C)cc1Br,-4.2%,0.1%,12.2%,-10.2%,39.8µM*,31.6µM*
CCOc1ccc(-c2csc(/C(C#N)=C\c3ccc(O)c([N+](=O)[O-])c3)n2)cc1,?,-2.0%,11.8%,?,79.4µM*,-4.7%
OCc1ccnc2c(O)cccc12,?,?,6.31µM*,0.3%,-18.0%,-15.5%
